Data as given in PubChem BioAssay AID1851 (National Center for Advancing Translational Sciences (NCATS), 2009).
“And” between values parts separate entries of the source, which are not always exact repeats. Equal values may be shown once. Among all 16,000 compounds or so, about 5,700 (36%) were called active. Another 24% or so got no clear call; they are omitted. This is one part of the list. Unmarked numbers belong to inactive results. Calls follow the shape of the dose curve; as a rule, active = well fitted curve in the direction sought with a large enough effect; inconclusive = small, poorly fitted or top-dose-only effect, or effect the other way; inactive = no such curve, though single readings can be large or run the other way.

Target: Cytochrome P450 1A2 (Homo sapiens) (UniProt P05177)
Sequence (P05177 whole entry, looked up): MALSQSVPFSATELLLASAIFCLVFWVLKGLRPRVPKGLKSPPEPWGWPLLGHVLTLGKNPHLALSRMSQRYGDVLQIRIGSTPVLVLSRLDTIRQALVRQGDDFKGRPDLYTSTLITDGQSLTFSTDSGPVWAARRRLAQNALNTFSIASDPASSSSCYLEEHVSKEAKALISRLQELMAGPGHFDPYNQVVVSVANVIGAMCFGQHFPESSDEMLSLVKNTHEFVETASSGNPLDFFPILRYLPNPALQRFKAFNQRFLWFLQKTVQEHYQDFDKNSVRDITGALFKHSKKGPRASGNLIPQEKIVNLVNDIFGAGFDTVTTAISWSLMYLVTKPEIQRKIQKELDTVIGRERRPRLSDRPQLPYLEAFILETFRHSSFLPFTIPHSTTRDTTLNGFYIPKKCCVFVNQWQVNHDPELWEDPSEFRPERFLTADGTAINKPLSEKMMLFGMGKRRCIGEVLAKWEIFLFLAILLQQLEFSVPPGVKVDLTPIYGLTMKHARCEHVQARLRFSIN
Assay: Cytochrome panel assay with activity outcomes
Conditions: recombinant CYP, pro-luciferin dealkylation, luminescence, p450-cyp1a2; series mostly up to 57.1 µM; activity, negative = inhibition: at the top concentration
% is scaled to controls: 0 for no effect and ±100 for the full control effect.

Row | SMILES | activity, negative = inhibition | AC50
1 | CCn1c(C)c(C)c2cc(C(=O)Nc3cccc(Cl)c3)ccc21 |  | 3.16 µM (active)
2 | O=C(O)CCc1c2ccc(=O)c(O)c-2oc2c(O)c(O)ccc12 | -3.96% [at 2.29 µM] | 
3 | CN1CCCN(S(=O)(=O)c2ccc3c(c2)OCCO3)CC1 | -5.13% | 
4 | O=C(Nc1nc2ccc(F)cc2s1)C1CCCO1 (stereo not given) |  | 4.47 µM (active)
5 | NS(=O)(=O)Cc1noc2ccccc12 | -5.73% | 
6 | C/C(=N\OC(=O)c1ccccc1)c1cc(-c2ccc(Cl)cc2)no1 |  | 2.82 µM (active)
7 | O=C(Cn1cnc2ccccc2c1=O)Nc1nnc(SCc2ccccc2)s1 | -19.6% | 
8 | Cc1cc(C)n2nc(SCc3cc(=O)oc4ccc5ccccc5c34)nc2n1 |  | 5.62 µM (active)
9 | COc1ccc(C(=O)/C=C2/c3ccccc3CC(C)(C)N2C)cc1 |  | 15.8 µM (active)
10 | COc1ccc(-c2cc(C(F)(F)F)nc(N3CCCCC3)n2)cc1OC |  | 0.631 µM (active)
11 | CCn1c(CCNC(=O)c2ccccc2Cl)n[nH]c1=S | -1.57% | 
12 | N#C/C(=C(/O)CN1CCCCC1)c1nc(-c2ccc(Cl)cc2)cs1 |  | 6.31 µM (active)
13 | O=C(c1cc(-c2ccc(Cl)cc2Cl)on1)N1CCN(C(=O)c2ccco2)CC1 |  | 15.8 µM (active)
14 | Oc1c(CN2CCOCC2)cc(-c2ccccc2)cc1CN1CCOCC1 | -25.6% | 
15 | CO[C@H]1COC(=O)[C@H](C)NC(=O)C/C=C\[C@@H](C)[C@@H](NS(=O)(=O)c2ccc(C)cc2)COC(=O)C/C=C\[C@@H]1C | -0.0135% [at 11.4 µM] | 
16 | CCCCCCCCCCn1c2c(c(=N)c3c1CCC3)CCC2 |  | 14.1 µM (active)
17 | COc1ccccc1-c1nc(N2CCOCC2)c2ccccc2n1 |  | 0.501 µM (active)
18 | O=C(NNS(=O)(=O)c1ccc(Cl)cc1)NC1CCCCC1 | 5.14% | 
19 | O=C(Nc1ccc2ncccc2c1)Nc1ccc2ncccc2c1 | -28.5% [at 2.29 µM] | 
20 | Cc1ccc2nc(NC(=O)COC(=O)c3ccc(Br)o3)sc2c1 |  | 4.47 µM (active)
21 | COc1ccccc1CC(=O)O/N=C(\N)Cc1cccc2ccccc12 |  | 11.2 µM (active)
22 | CCSc1nnc(NC(=O)Cc2ccc(OC)c(OC)c2)s1 |  | inactive
23 | N=C(N)SCc1nc(-c2ccc(Cl)cc2)no1 |  | 1.26 µM (active)
24 | Cc1ccc(NC(=O)NNC(=O)Cn2nc(-c3ccccc3)c(-c3ccccc3)c(C#N)c2=O)cc1 | -11.7% | 
25 | CSCCC(NC=C1C(=O)OC(C)(C)OC1=O)C(=O)O (stereo not given) | 2.08% | 

Row | SMILES | activity, negative = inhibition | AC50
26 | CS(=O)(=O)N1CCC[C@@]2(CCN(Cc3nccs3)C2)C1 | 3.08% | 
27 | CN(C/C=C\c1ccccc1)Cc1cccc2ccccc12 |  | 2 µM (active)
28 | CC(=O)OC[C@@H]1O[C@@H](O/N=C2/C[C@@H](O)[C@@H](O)[C@@H]3[C@@H]4C(=O)N(C5CCCCC5)C(=O)[C@H]4CC[C@H]23)[C@H](OC(C)=O)[C@H](OC(C)=O)[C@@H]1OC(C)=O | -1.1% [at 11.4 µM] | 
29 | O=[N+]([O-])c1ccc(Cl)c(-c2ccc(/C=N/c3c(-c4ccco4)nc4ccccn34)o2)c1 | -21.9% | 
30 | CC(C)(C)N1C(=O)[C@H]2[C@@H]3[C@H](O)[C@H](O)CC(=O)[C@H]3CC[C@H]2C1=O | -8.79% [at 11.4 µM] and -4.69% [at 11.4 µM] | 
31 | CCCCN1CCC(n2c(=O)[nH]c3ccccc32)CC1 | 6.49% | 
32 | O=C(Nc1ccc2ccccc2c1)c1onc2c1CCCC2 |  | 4.47 µM (active)
33 | COC(=O)C1=C(C)NC2=C(C(=O)CCC2)C1c1cn(Cc2ccc(Cl)cc2Cl)nc1-c1ccccc1 (stereo not given) | -11.8% | 
34 | CCCc1cc2c(cc1NC(=O)c1ccccc1Cl)OCO2 |  | 2.51 µM (active)
35 | CCC1(C)CC(CCNS(=O)(=O)c2ccc(C)cc2)(c2ccc(C)cc2)CCO1 (stereo not given) | -17.8% | 
36 | O=C1C[C@@H](O)[C@@H](O)[C@H]2[C@@H]3C(=O)N(C[C@@H]4CCCO4)C(=O)[C@@H]3CC[C@H]12 | -4.6% [at 11.4 µM] and -8.21% [at 11.4 µM] | 
37 | Nc1cc(Cl)ccc1Oc1ccc(Cl)cc1 |  | 0.398 µM (active)
38 | COc1ccc(N2CCN(C(=S)Nc3cc(C)ccc3C)CC2)cc1 | -5.94% | 
39 | CC(=O)Nc1ccc(N2CCCCC2)cc1 |  | 14.1 µM (active)
40 | O=C(c1ccco1)N1CCC[C@@]2(CCN(C(c3ccccc3)c3ccccc3)C2)C1 |  | 25.1 µM (active)
41 | O=C(NCCc1ccc(O)cc1)c1ccc(Cl)cc1 |  | 14.1 µM (active)
42 | Cc1cc(C)n(Cc2ccc(NC(=O)c3ccc(COc4ccccc4Br)cc3)cc2)n1 | 17.9% | 
43 | CCN1CCN(c2nn3c(=O)c4ccccc4nc3c3ccccc23)CC1 |  | 6.31 µM (active)
44 | Cn1c(=O)c2cc(S(=O)(=O)NCCC(=O)NCc3ccccc3Cl)ccc2n(C)c1=O | -16.4% | 
45 | CCn1c(SCc2ccc(C#N)cc2)nnc1-c1ccc(S(=O)(=O)N2CCCCC2)cc1 | -23.3% | 
46 | O=C(c1ccc2ncsc2c1)N1CCN(c2ccc(O)cc2)CC1 | -16.1% | 
47 | Nc1c(-c2cccs2)cnn1-c1nc(-c2ccc(Cl)cc2Cl)cs1 |  | 1.26 µM (active)
48 | COc1ccc(Cc2c(N)nc(N)nc2N)cc1 | -7.11% | 
49 | CCC(=O)Nc1ccc(C(=O)CSc2nnc(-c3ccc(O)cc3)n2CC2CCCO2)cc1OC (stereo not given) | -23.1% | 
50 | CC(C)NC(=O)N1CC2(CCN(S(=O)(=O)c3ccccc3)CC2)C1 | -9.07% | 
